Results from PubChem BioAssay (NCATS).
“And” between values parts separate entries of the source, which are not always exact repeats. Identical values can stand only once. Inconclusive results are not listed. A number with no mark means an inactive call. The source made the active and inactive calls. Calls come from the whole dose curve; as a rule, active = well fitted inhibition curve with a large enough effect; inconclusive = small, poorly fitted or top-dose-only effect; inactive = flat fitted curve, though single readings scatter.

Assay: Primary qHTS for inhibitors of nuclear receptor binding SET domain protein 2 (NSD2) in an isogenic RCH-ACV NSD2 p.E1099K mutant (9B) (AID 1645876); note: nearly all actives have a fitted effect of over 70% in size
Conditions: RCH-ACV (leukaemia line) NSD2 E1099K (9B) viability, CellTiter-Glo, 72 h; series mostly up to 44.9 µM; activity change, negative = viability loss: at the top concentration
% is set by controls: 0 for no effect and ±100 for the full control effect; potency is the fitted concentration of half-maximal effect.

SMILES | activity change, negative = viability loss | Potency | outcome
COc1ccc(C2(C#N)CCC(C(=O)O)CC2)cc1OC1CCCC1 (stereo not given) | -12.9% | – | –
O=C(NOCC1CC1)c1ccc(F)c(F)c1Nc1ccc(I)cc1Cl | – | 8.41 µM (active) and 23 µM (active) | –
CC1Cc2ccccc2N1NC(=O)c1ccc(Cl)c(S(N)(=O)=O)c1 (stereo not given) | – | inactive | –
COC1=C(OC)C(=O)C(CCCCCCCCCCO)=C(C)C1=O | – | 11.9 µM (active) and 18.6 µM (active) | –
Nc1nc(Cl)nc2c1ncn2[C@H]1C[C@H](O)[C@@H](CO)O1 | – | 0.0468 µM (active) | –
CC(=O)NC[C@H]1CN(c2ccc(N3CCOCC3)c(F)c2)C(=O)O1 | -9.84% | – | –
CCCCN(CCCC)CCC(O)c1cc2c(Cl)cc(Cl)cc2c2cc(C(F)(F)F)ccc12 (stereo not given) | – | 13.3 µM (active) | –
O=c1oc2cc(O)ccc2s1 | – | 20.9 µM (active) | –
NS(=O)(=O)c1cc(C(=O)O)c(NCc2ccco2)cc1Cl | – | – | inactive
CCOc1cc(CC(=O)N[C@@H](CC(C)C)c2ccccc2N2CCCCC2)ccc1C(=O)O | -16.1% | – | –
Cc1nc(Nc2ncc(C(=O)Nc3c(C)cccc3Cl)s2)cc(N2CCN(CCO)CC2)n1 | – | 0.7 nM (active) and 12.9 nM (active) and 20.9 nM (active) | –
Cc1cc(=O)c2c(O)c3c(O)cc(=O)c4c3c3c(cc(O)c1c23)C(C)(C)C=4O | -16.1% [at 17.3 µM] | – | –
Cc1cccc(CN2CCN(C(c3ccccc3)c3ccc(Cl)cc3)CC2)c1 (stereo not given) | -25.4% | – | –
Oc1ccc(-c2nc(-c3ccc(F)cc3)c(-c3ccncc3)[nH]2)cc1 | – | 5.25 µM (active) | –
Cc1nc(-c2ccc(OCC(C)C)c(C#N)c2)sc1C(=O)O | – | inactive | –
NC(=NCc1ccccc1)NC(=O)c1nc(Cl)c(N)nc1N | – | 13.2 µM (active) | –
C=C(c1ccc(C(=O)O)cc1)c1cc2c(cc1C)C(C)(C)CCC2(C)C | – | inactive | –
Cc1ccc(NC(=O)c2ccc(CN3CCN(C)CC3)cc2)cc1Nc1nccc(-c2cccnc2)n1 | – | 15 µM (active) and 20.6 µM (active) and 18.6 µM (active) | –
Cc1cc(C2CCCCC2)n(O)c(=O)c1 | – | 5.8 µM (active) and 266 nM (active) and 7.42 µM (active) | –
Nc1ccn([C@@H]2O[C@H](CO)[C@@H](O)C2O)c(=O)n1 (stereo not given in full) | – | 0.0166 µM (active) | –
CCC1=C(C)CN(C(=O)NCCc2ccc(S(=O)(=O)NC(=O)NC3CCC(C)CC3)cc2)C1=O (stereo not given) | -14.3% | – | –
CC1=C(C)C(=O)C(C(CCCCCC(=O)O)c2ccccc2)=C(C)C1=O (stereo not given) | 6.07% | – | –
CCCS(=O)c1ccc2nc(NC(=O)OC)[nH]c2c1 (stereo not given) | – | 4.22 µM (active) and 8.17 µM (active) | –
Nc1cccc2c1CN(C1CCC(=O)NC1=O)C2=O (stereo not given) | -42.1% | – | –
Nc1ccc(S(N)(=O)=O)cc1 | 3.82% | – | –
